# From PubChem BioAssay (NCATS)
# Records with an inconclusive call do not appear. Entries that show only a call come without a potency. Calls of active or inactive are those of the source. The call rests on the fitted dose curve; in most records, active means well fitted curve in the direction sought with a large enough effect; inconclusive means small, poorly fitted or top-dose-only effect, or another doubt; inactive means no such curve, though single readings can be large; an effect the other way counts as inactive or inconclusive.
# Key:
# [1] = target: Aldehyde dehydrogenase, mitochondrial (Homo sapiens) (UniProt P05091); experiment: qHTS for Inhibitors of the Aldehyde Dehydrogenase Family (ALDH2) Primary screen (AID 2061308); further: nearly all actives have a fitted effect of over 55% in size
# [2] = target: Retinaldehyde dehydrogenase 3 (Homo sapiens) (UniProt P47895); experiment: qHTS for Inhibitors of the Aldehyde Dehydrogenase Family (ALDH1A3) Primary screen (AID 2061315)
Compound,Potency [1],Potency [2]
Cc1ccc(S(=O)(=O)Nc2cc(C(=O)Nc3nc(-c4ccccc4)cs3)ccc2Cl)cc1,inactive,inactive
C(=C\c1cccs1)/c1cccnc1,inactive,inactive
Cc1ccc(OCCn2c(CCNC(=O)c3ccc(F)cc3F)nc3ccccc32)cc1,inactive,inactive
CS(=O)(=O)c1ccc(C(=O)OCC(=O)N2CCC(c3ccccc3)CC2)cc1[N+](=O)[O-],inactive,inactive
Cc1cc(C)nc(NC(=S)N2CCN(c3cccc([N+](=O)[O-])c3)CC2)c1,inactive,inactive
COc1ccc(C2c3c(ncn(CCc4ccccc4)c3=N)Oc3ccc4ccccc4c32)cc1OC (stereo not given),inactive,inactive
Cc1ccc(NS(=O)(=O)c2ccc(N3CCCC3=O)cc2)cc1C,inactive,inactive
CCCn1c(C)nc2c(N(CCOC)CCOC)nc(C)nc21,inactive,inactive
CC1=C(C(=O)n2ccc3ccccc32)C(c2ccccc2Br)N=C(Nc2nc3ccccc3o2)N1 (stereo not given),inactive,inactive
N#Cc1ccc(-c2csc(N3CCC(C(N)=O)CC3)n2)cc1,inactive,inactive
O=C1C(F)N([S+](=O)([O-])c2ccc3c(c2)OCCO3)CCN1[S+](=O)([O-])c1c(F)cccc1F (stereo not given),inactive,inactive
COc1cccc(CNc2ccc(S(=O)(=O)Nc3ccc(N4CCNCC4)cc3)cc2)c1O,inactive,inactive
O=C(Nc1ccc(Cl)c(Cl)c1)Nc1nnc(N2CCNCC2)s1,inactive,inactive
Fc1ccccc1-c1ccc(Nc2nc(-c3ccncc3)nc3ccccc23)cc1F,inactive,inactive
O=C(O)c1cccc(S(=O)(=O)N2CCN(S(=O)(=O)c3ccc4c(c3)OCCO4)CC2)c1,inactive,inactive
Cc1ccc(-c2cc(C(=O)Nc3ccc(S(=O)(=O)Nc4ccc(C#N)cc4)cc3)c3ccccc3n2)cc1C,inactive,inactive
N#Cc1c(-c2ccc3ccccc3c2)no[n+]1[O-],inactive,inactive
CCOC(=O)C1CCN(C(=O)C(C)(C)NC(=O)Nc2ccc3c(c2)CCC3)CC1,inactive,inactive

Compound,Potency [1],Potency [2]
COc1ccc(C2Nc3ccccc3C(=O)N2Cc2ccc(C)o2)cc1COc1c(C)cccc1C (stereo not given),inactive,inactive
Cc1cnc(-c2ccccc2C(C)C)nc1NC(C)c1ccc(-c2cccnc2)cc1 (stereo not given),inactive,inactive
CCOC(=O)C1CCN(C(=O)C(C)(C)NC(=O)Nc2ccc3sccc3c2)CC1,inactive,inactive
COc1ccc(CC(=O)Nc2ccc(S(=O)(=O)Nc3cc(C)on3)cc2)cc1OC,inactive,inactive
C=C[C@H]1C(O[C@@H]2O[C@H](CO)[C@@H](O)[C@H](O)[C@H]2O)OC=C2C(=O)N3CCc4c([nH]c5ccccc45)[C@H]3C[C@H]21 (stereo not given in full),inactive,inactive
Cc1ccc(C2N=C(Nc3nc4ccccc4o3)NC3=C2C(=O)CCC3)cc1 (stereo not given),inactive,inactive
Cc1noc(C)c1-c1ccc2ncnc(NC(C)c3ccco3)c2c1 (stereo not given),inactive,inactive
O=C1CCc2cc([S+](=O)([O-])NC3CCOCC3)ccc2N1,inactive,inactive
Cc1cc2c(s1)c1cnn(Cc3cc(F)c(F)c(F)c3)c(=O)c1n2C,inactive,inactive
Cn1nnnc1Sc1ncnc2scc(-c3ccccc3Cl)c12,inactive,inactive
Cc1ccc(C(=O)[C@H]2CC[C@@H](C(=O)Nc3ccc(S(=O)(=O)Nc4nccs4)cc3)C2)cc1C,inactive,inactive
COc1cc(O)c(C(CC(=O)N2CCC(c3ccccc3)CC2)c2ccc3c(c2)OCO3)c(OC)c1 (stereo not given),inactive,inactive
Fc1cc(Nc2nc(-c3ccncc3)nc3ccccc23)ccc1-c1cccnc1,inactive,inactive
Cc1ccc(OCCn2c(CCNC(=O)C3CCNCC3)nc3ccccc32)cc1,inactive,inactive
CCC(=O)NC(c1cccs1)c1cc(Br)c2cccnc2c1O (stereo not given),inactive,inactive
CCCn1c(-c2ccc(F)cc2)nc2c(NC(C)CCCN(CC)CC)nc(C)nc21 (stereo not given),inactive,inactive
C[C@H]1CC[C@@]2(OC1)O[C@H]1CC3[C@@H]4CC[C@@H]5C[C@@H](O[C@@H]6O[C@H](CO)[C@@H](O[C@@H]7O[C@H](CO[C@@H]8OC[C@@H](O)[C@H](O)[C@H]8O)[C@@H](O[C@@H]8O[C@H](CO)[C@H](O)[C@H](O)[C@H]8O)[C@H](O)[C@H]7O)[C@H](O)[C@H]6O)CC[C@]5(C)C4CC[C@]3(C)[C@H]1[C@@H]2C (stereo not given in full),inactive,inactive
